Data: PubChem BioAssay (NCI)
This is part of a sample that, as a whole, favours compounds with a hit. Of some 83,000 tested, about 20% had one in any assay.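 Values shown are percent growth following 48 h exposure of cells in 96-well plates to a single concentration of compound; below 10 was considered active.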 A number with no mark means an inactive call. Active and inactive are the calls of the source.

What was measured:
Assay in all cases: NCI-60 one-dose screen, 48 h (100 = growth as untreated, 0 = no growth, -100 = all killed)
Conditions in all cases: 10 µM unless noted
NCI-H23 lung = system: NCI-H23 lung
NCI-H226 lung = system: NCI-H226 lung
NCI-H322M lung = system: NCI-H322M lung
NCI-H460 lung = system: NCI-H460 lung
NCI-H522 lung = system: NCI-H522 lung
A549/ATCC NSCLC = system: A549/ATCC NSCLC
786-0 renal = system: 786-0 renal
COLO 205 colon = system: COLO 205 colon
DU-145 prostate = system: DU-145 prostate
K-562 leukemia = system: K-562 leukemia
MALME-3M melanoma = system: MALME-3M melanoma
MDA-MB-231 breast = system: MDA-MB-231 breast
SF-268 CNS = system: SF-268 CNS
SF-295 CNS = system: SF-295 CNS
SF-539 CNS = system: SF-539 CNS
UACC-257 melanoma = system: UACC-257 melanoma
HCT-15 colon = system: HCT-15 colon
RXF 393 renal = system: RXF 393 renal
M14 melanoma = system: M14 melanoma
HOP-62 NSCLC = system: HOP-62 NSCLC

| SMILES | growth (NCI-H23 lung) | growth (NCI-H226 lung) | growth (NCI-H322M lung) [%] | growth (NCI-H460 lung) | growth (NCI-H522 lung) | growth (A549/ATCC NSCLC) [%] | growth (786-0 renal) | growth (COLO 205 colon) [%] | growth (DU-145 prostate) | growth (K-562 leukemia) | growth (MALME-3M melanoma) | growth (MDA-MB-231 breast) | growth (SF-268 CNS) [%] | growth (SF-295 CNS) [%] | growth (SF-539 CNS) | growth (UACC-257 melanoma) [%] | growth (HCT-15 colon) | growth (RXF 393 renal) [%] | growth (M14 melanoma) | growth (HOP-62 NSCLC) [%] |
| --- | --- | --- | --- | --- | --- | --- | --- | --- | --- | --- | --- | --- | --- | --- | --- | --- | --- | --- | --- | --- |
| COc1cccc(/C=C2\COc3ccc(O)c(O)c3C2=O)c1OC | 60.5% | 62.8% | 32.7 | 3.8% (active) | -33.3% (active) | 32.5 | -6.52% (active) | 72.7 | 2.64% (active) | -5.62% (active) | -75.9% (active) | -34.4% (active) | 17.4 | 83.2 | -73% (active) | 26.8 | -10.7% (active) |  |  |  |
| O=C(c1ccccc1)c1ccccc1Cl | 100% | 105% | 108 | 104% | 92.4% | 98.9 | 98.8% |  | 108% | 100% | 102% | 105% | 109 | 110 | 100% | 97.8 | 104% | 111 | 101% |  |
| O=C(NCCCO)c1cc(Cl)ccc1O | 8.32% (active) | 24.3% | 83.6 | 9.74% (active) | -1.53% (active) | 38.5 | 49.5% | 25 | 36.1% | 11.1% | 0.89% (active) | 28.2% | 28.4 |  | 45% | 16.4 | 77.5% | 40.7 |  |  |
| O=C1CC(=O)N(c2ccccc2)O1 | 108% | 91.2% | 108 |  | 95.6% | 107 | 105% | 92.3 | 105% | 111% |  | 87.6% | 109 | 101 | 93.6% | 106 | 102% | 109 | 99.9% |  |
| N=c1ccn2c(n1)O[C@@H]1[C@@H](O)[C@H](CO)O[C@@H]12 |  | 92.4% | 82.2 | 12.3% | 39.4% | 22.2 | 31.1% | 49.3 | 51.4% | 67.1% | 59.1% | 91.7% | 65.8 | 88.7 | 98.4% | 70.3 |  | 96.4 | -1.79% (active) | 47.7 |
| Cc1c(C(N)=O)sc2c1c(=O)n(Cc1ccccc1)c1nnc(S(=O)(=O)CC(=O)Nc3ccc(Cl)cc3)n21 | 43.2% | -4.71% (active) | 34.8 | -20.8% (active) | 16.9% | 28.5 | 3.47% (active) | 47.2 | 43.9% |  | 30% | 20.5% | 73.6 | 35.1 |  | 47.4 | 73.1% | 41.8 | 45.2% |  |
| CCOC(=O)c1c2c(c(C)n1Cc1ccccc1)-c1nc(N)ncc1CC2 |  | 83.7% | 94.7 | 102% | 96.7% | 104 | 92% | 131 | 120% | 94.2% | 168% | 79.3% | 104 | 229 | 103% | 144 | 99.4% | 120 | 111% | 82.4 |
| CCOC(=O)c1c(NC(=O)C2CCCCC2C(=O)O)sc2c1CCCC2 (stereo not given) |  | 95.5% | 86.4 | 109% | 94% | 97.6 | 106% | 114 | 108% | 102% | 109% | 105% | 105 | 96.3 | 102% | 92.1 | 106% | 114 | 106% | 104 |
| CCN(CC)CCCNCCCNc1cc(OC)cc2cccnc12 |  | 81.9% | 81 | 103% | 93.1% | 92.4 | 94.4% | 24.6 | 104% | 89.9% | 108% |  | 90.3 | 99.2 | 84.6% | 107 | 83.9% | 70.6 | 102% | 92.3 |
